Compound activity deposited in PubChem by National Center for Advancing Translational Sciences (NCATS).
IDH1 R132H inh – human IDH1 R132H inhibition; O75874; IDH1-R132H enzyme, NADPH consumption, diaphorase/resazurin fluorescence; Potency, µM (top dose mostly 76.6 µM), without a hit: at the top dose activity change, negative = inhibition, actives largely listed as inhibitors; hit rate 0.093% among 390,000; AID 602179; note: % is set by controls: 0 for no effect and ±100 for the full control effect; nearly all actives have a fitted effect of over 65% in size
Target sequence (O75874 whole entry R132H, stated change not applied): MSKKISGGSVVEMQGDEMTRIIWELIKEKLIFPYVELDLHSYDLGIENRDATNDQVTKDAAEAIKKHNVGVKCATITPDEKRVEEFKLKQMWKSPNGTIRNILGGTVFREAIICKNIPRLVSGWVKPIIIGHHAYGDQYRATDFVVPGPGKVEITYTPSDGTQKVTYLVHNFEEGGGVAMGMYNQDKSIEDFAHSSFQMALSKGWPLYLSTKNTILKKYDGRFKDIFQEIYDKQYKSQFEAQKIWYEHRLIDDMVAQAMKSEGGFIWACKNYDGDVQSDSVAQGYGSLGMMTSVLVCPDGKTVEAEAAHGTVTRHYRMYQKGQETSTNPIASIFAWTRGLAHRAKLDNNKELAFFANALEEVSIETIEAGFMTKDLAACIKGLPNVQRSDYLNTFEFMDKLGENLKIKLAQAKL
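IDH1-R132H (0.5 ug/mL dispensed) in pH 7.5 Tris buffer was preincubated 30 min with compound, then given a substrate mix of 0.016 mM NADPH and 2 mM alpha-KG for 80 min at room temperature; remaining NADPH was read by diaphorase/resazurin fluorescence.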
ELG1 repair inh – ELG1-dependent DNA repair inhibition; Potency, µM (doses to about 46.1 µM), for the others: at the highest dose activity change, negative = inhibition, actives largely listed as inhibitors; HEK293T ELG1-luciferase reporter, luminescence, 16 h; DNA damage induced by 5-fluorouridine; AID 504467; hit rate 2.3% among 330,000; note: % is set by controls: 0 for no effect and ±100 for the full control effect; nearly all actives have a fitted effect of over 55% in size
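Luminescence from the luciferase reporter, measured 30 min after ONE-Glo reagent at room temperature, was the read-out. Beforehand, 2,000 cells per well were exposed for 16 hr at 37 °C to 5-fluorouridine together with compound or vehicle.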
A549 tox – kills or reduces viability of A549 cells in Nrf2 counter-screen; Potency, µM (titrated, usually from 46 µM), for the others: at the highest dose activity change, negative = cytotoxicity, most hits filed as inhibitors; hit rate 0.16% among 390,000; A549 ARE-Fluc cells, CellTiter-Fluor viability, 18-24 h; AID 504648; note: % is set by controls: 0 for no effect and ±100 for the full control effect
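A549 ARE_Fluc cells in 5% FBS OPTI-MEM were exposed to compounds in concentration-response for 18-24 h at 37 deg C. Viability was read by CellTiter-Fluor fluorescence (Ex 405/Em 525) after 30 min, before the luciferase read.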
Nrf2 activator – activates Nrf2 signaling | AREc32 ARE-luciferase reporter (MCF7-derived line), luminescence, 24 h | Potency, µM (series often up to 46.1 µM), without a hit: at the highest dose activation, actives largely listed as activators | hit rate 0.31% among 410,000 | AID 624171; note: % of control where 0% means no effect; nearly all actives have a fitted effect of over 65% in size
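Cells of the AREc32 ARE-luciferase line are plated in OPTI-MEM containing 5% FBS and left overnight at 37 deg C. Compounds are pinned in, incubation continues 24 hr, and firefly luciferase signal is then measured.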
Nrf2 inh – inhibitors of Nrf2 signaling | AID 504444 | Potency, µM (series often up to 46 µM), inactives show at the highest dose activity change, negative = inhibition, hits mostly inhibitors | A549 ARE-Fluc reporter, luciferase luminescence, 18-24 h | hit rate 2.1% among 360,000; note: % is set by controls: 0 for no effect and ±100 for the full control effect; nearly all actives have a fitted effect of over 60% in size
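Cells were seeded and rested 2 h, then exposed to compounds for 18-24 h. CellTiter-Fluor was read first as a viability measure. BugLite was added 15 min before the final luminescent read of ARE-luciferase activity in A549 cells.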
* = called active by the depositor; ? = inconclusive; nt = no result shown; [ ] = dose if it differs, or a comment. The list is not random: actives were taken first. Their share in the collection is about 3.8%. Calls come from the whole dose curve; as a rule, active = well fitted curve in the direction sought with a large enough effect; inconclusive = small, poorly fitted or top-dose-only effect, or another doubt; inactive = no such curve, though single readings can be large; an effect the other way counts as inactive or inconclusive. Potency is the fitted concentration of half-maximal effect.

SMILES | IDH1 R132H inh | ELG1 repair inh | A549 tox | Nrf2 activator | Nrf2 inh
COc1cccc(CNC(=O)CN(c2ccc(C(C)C)cc2)S(=O)(=O)c2c(C)noc2C)c1 | 3% | 12% | -5% | 2% | 16µM*
COc1cccc(C2=NS(=O)(=O)N(C)C(C(=O)Nc3cccc(O)c3)=C2)c1 | 0% | nt | -5% | 14% | -27%
CCOc1cc(CN2CCN(c3cccc(C(F)(F)F)c3)CC2)ccc1O | 11% | ? | -10% | 4% | ?
Cc1cccc(NC(=O)CSc2nncn2C)c1 | 2% | nt | 1% | 0% | 9%
COc1cc(NC(c2ccccc2)c2ccccc2)cc(OC)c1OC | 5% | -3% | 11% | 2% | -2%
COC(=O)c1ccc(COc2ccccc2/C=C(\C#N)C(=O)Nc2ccccc2C)cc1 | -1% | ? | -4% | 0% | 6%
COc1ccccc1C(=O)Nc1sc(Nc2ccccc2)nc1C(N)=O | 19% | nt | 1% | ? | nt
CCN(CC(=O)Nc1c(F)cccc1F)C(=O)c1ccc(N2CCCCC2)c([N+](=O)[O-])c1 | 7% | 3% | -12% | 0% | 16µM*
O=C(N/N=C/c1ccccc1)c1ccc2c(c1)OCO2 | 0% | ? | -2% | -1% | 1%
CCC(=O)Nc1ccc(N2CCCCC2)c(C(=O)Nc2ccc(OC)cc2)c1 | 1% | -4% | -15% | 3% | 18µM*
C/C(=N\NC(=O)Cc1csc(N2CCOCC2)n1)c1ccccc1 | 9% | -20% | -3% | 0% | ?
Cc1cc2c(s1)c1cnn(Cc3ccc(Cl)c(Cl)c3)c(=O)c1n2C | nt | nt | 0% | nt | 13%
Cc1ccc(S(=O)(=O)N2CCOCC2)cc1C(=O)OCC(=O)N1CCCCC1 | 4% | 7% | 9% | 1% | 15%
O=C(CSc1nc2ccc(NC(=O)C3CCCCC3)cc2s1)NCC1CCCO1 (stereo not given) | 5% | 13µM* | -14% | 7% | ?
Cc1cccc(OCc2n(CC(=O)OC3CC(C)CCC3C(C)C)c3ccccc3[n+]2C)c1 (stereo not given) | 2% | ? | -13% | -2% | -12%
CCOC(=O)c1ccc(NC(=O)CC2C(=O)N(c3ccccc3)C(=O)N2C2CCCCC2)cc1 (stereo not given) | -6% | nt | 0% | 4% | -4%
CCC(=O)N1CCc2cc(S(=O)(=O)CCC(=O)N3CCN(c4cccc(Cl)c4)CC3)ccc21 | -2% | nt | -3% | 1% | 23µM*
COc1cc2nc(C3CCC3)nc(N3CCN(c4ccccc4OC)CC3)c2cc1OC | 3% | 12µM* | ? | -2% | 18µM*
NC(=O)[C@@H]1CC2(CC(c3cccc(NC(=O)CC(c4ccccc4)c4ccccc4)c3)=NO2)CN1C(=O)COc1ccc(Cl)cc1 (stereo not given in full) | -9% | 13µM* | -7% | 6% | ?
O=C(NCc1cccc(F)c1)c1ccccc1NC(=O)c1nsc2ccccc12 | 7% | nt | -16% | 6% | nt
COc1ccc2c(c1OC)C(=O)N(c1cccc(/C=C/C(=O)O)c1)C2 | -4% | ? | -4% | 0% | 16µM*
COc1ccc(-c2cn3nc(SCC(=O)Nc4cc(C)cc(C)c4)ccc3n2)cc1 | -16% | nt | -4% | 4% | nt
Cc1ccc(NC(=S)NC(CO)C(O)c2ccc([N+](=O)[O-])cc2)cc1 (stereo not given) | 4% | 4% | 1% | -1% | 1%
CCOC(=O)c1nc(NNC(=O)c2ccc([N+](=O)[O-])cc2)sc1C | -15% | 16µM* | ? | -1% | ?
COc1cccc(CN2CCN(C(=O)c3ccc(-c4ccccc4)cc3)CC2)c1OC | 8% | 18µM* | 0% | 0% | -11%
SMILES | IDH1 R132H inh | ELG1 repair inh | A549 tox | Nrf2 activator | Nrf2 inh
Cc1ccc(C(=O)C(C(=O)/C=C/c2ccccc2)=C2SCCCS2)cc1 | 9% | 18µM* | ? | -1% | 26µM*
CCC(=O)N1CCc2cc(S(=O)(=O)CCC(=O)N3CCN(c4ccc(Cl)cc4)CC3)ccc21 | -11% | ? | 1% | 1% | 16µM*
COC(=O)CSc1ccc2nnc(-c3ccc(OC)c(OC)c3)n2n1 | -1% | ? | -5% | 0% | -24%
CN(Cc1ccccc1)C(=O)c1ccc(CSc2nc3cccnc3n2Cc2ccccc2)cc1 | 0% | nt | ? | -5% | 21µM*
CN1/C(=C/c2cccc[n+]2CCO)Sc2ccccc21 | 2% | -8% | 4% | 4% | ?
O=C(Nc1cccc2ncccc12)c1ccccc1F | -1% | -7% | -8% | 13µM* | 8%
Cc1cc2cc(CCNC(=O)c3cccc([N+](=O)[O-])c3)c(=O)[nH]c2cc1C | -3% | 23µM* | 1% | 0% | ?
Cc1ccnc(SCC(=O)c2ccc(Br)cc2)c1C#N | 8% | ? | 15% | 2.2µM* | ?
c1ccc(P(c2ccccc2)c2cnc3ccccn23)cc1 | nt | nt | -1% | nt | -2%
COc1cc(C(=O)O[C@H]2CC(C)=CC[C@@]3(C)CC[C@@](O)(C(C)C)[C@H]23)ccc1O | 2% | 2% | 3% | -2% | 6%
O=C(Nc1ccc(N2CCOCC2)cc1N1CCOCC1)c1ncoc1-c1cccc(F)c1 | 0% | ? | -14% | -1% | ?
COCCn1cnc2c1-c1ccc(OC)c(c1)OC/C=C\COc1cccc-2c1 | nt | nt | 0% | nt | -12%
CC1CN(S(=O)(=O)c2ccc(C(=O)Nc3nnc(-c4ccccn4)o3)cc2)CC(C)O1 (stereo not given) | -12% | -8% | 1% | 0% | 5%
O=C(c1c2c(nc3ccccc13)C(=O)N(C1CCCCC1)C2)N1CCN(c2ccc(F)cc2)CC1 | -11% | nt | 1% | 0% | 17%
Cc1ccc2nc(-c3ccc(C)o3)c(Nc3ccc(Cl)cc3)n2c1 | nt | nt | -2% | nt | 4%
C=CC[C@@H](CC(=O)OC(C)(C)C)C(=O)OC[C@H]1CCCN1C(=O)[C@@H](CC=C)CC(=O)N[C@H](CO)Cc1ccccc1 | 4% | 16µM* | -8% | 0% | 5%
O=C(O)c1cccc(CSc2nnc(-c3ccc(Cl)cc3)o2)c1 | 10% | 28% | -1% | -2% | 9.2µM*
CSCC[C@H](NC(=O)OC(C)(C)C)c1nnc(SCc2ccc(F)cc2)o1 | 3% | ? | -10% | 0% | 26µM*
COc1ccc(S(=O)(=O)Nc2ccc(O)c3ccccc23)cc1 | 12% | 9.2µM* | -8% | -2% | -12%
